Source: PMC5540273 (PLoS ONE, 2017)

Assays:
Conditions in all cases: concentration: 1 μM, replicates: in singlicate; n = 1
CAMK1 = system: CAMK1
CAMK2A = system: CAMK2A
CAMK2B = system: CAMK2B
CAMK2D = system: CAMK2D
CAMK2G = system: CAMK2G
CAMK4 = system: CAMK4
CAMKK1 = system: CAMKK1
CAMKK2 = system: CAMKK2
CASK = system: CASK
CDC2L1 = system: T1, CDC2L1
T1 construct: gene CDK11B
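Also: KINOMEscan kinase panel screen.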

SMILES | %Inh (CAMK1) | %Inh (CAMK2A) | %Inh (CAMK2B) | %Inh (CAMK2D) | %Inh (CAMK2G) | %Inh (CAMK4) | %Inh (CAMKK1) | %Inh (CAMKK2) | %Inh (CASK) | %Inh (CDC2L1)
CC(=O)Nc1cn2nc(Oc3cccc(NC(=O)c4cccc(C(F)(F)F)c4)c3)ccc2n1 | 19% | 0% | 15% | 1% | 0% | 0% | 0% | 0% | 17% | 7%
Cc1ccc(NC(=O)c2ccc(Cl)c(Cl)c2)cc1-c1ccc(C(=O)Nc2ccncc2)cc1 [GSK1398460] | 27% | 0% | 0% | 7% | 0% | 9% | 0% | 4% | 0% | 2%
COC(=O)Nc1nc2ccc(Oc3ccc(NC(=O)Nc4cc(C(F)(F)F)ccc4F)cc3)cc2[nH]1.Cl [GW654607] | 2% | 0% | 0% | 0% | 15% | 0% | 6% | 6% | 12% | 0%
CCNC(=O)/C=C/c1n[nH]c2cc(Sc3ccccc3C(=O)NC)ccc12 | 7% | 0% | 0% | 17% | 27% | 0% | 10% | 33% | 40% | 10%
O=C(Nc1n[nH]c2nc(-c3ccccc3O)ccc12)C1CC1 [SB-711880] | 0% | 0% | 0% | 0% | 0% | 0% | 3% | 0% | 13% | 0%
COc1cccc(CC(=O)N2CCc3cc(-c4cn(C)c5ncnc(N)c45)ccc32)c1 [GSK2608899] | 16% | 0% | 0% | 15% | 27% | 13% | 7% | 9% | 16% | 1%
Cc1ccc(NC(=O)c2ccnc(N3CCCCC3)c2)cc1-c1ccc(C(=O)NCC2CC2)cc1 [GW775610] | 0% | 0% | 0% | 0% | 0% | 10% | 0% | 0% | 0% | 6%
CN(c1ccc(NC(=O)N2CCN(CCCN3CCOCC3)CC2)cc1)c1ccnc(Nc2ccc(CS(C)(=O)=O)cc2)n1.Cl [GW830899] | 0% | 0% | 0% | 1% | 0% | 0% | 19% | 0% | 0% | 2%
